Common to all, as to assay: DAPPL (digital affinity profiling via proximity ligation, sequencing); 10 mM Tris-HCl pH 7.5, 50 mM NaCl, 1 mM DTT, 4% glycerol, room temperature, 30 min; GST-TFs on glutathione beads, 16-mer random dsDNA library, 0.1% formaldehyde crosslink after washing; high values mean tight binding
The target in one assay is T1, FLI1 (Homo sapiens, UniProt Q01543 1-452).
T1 sequence: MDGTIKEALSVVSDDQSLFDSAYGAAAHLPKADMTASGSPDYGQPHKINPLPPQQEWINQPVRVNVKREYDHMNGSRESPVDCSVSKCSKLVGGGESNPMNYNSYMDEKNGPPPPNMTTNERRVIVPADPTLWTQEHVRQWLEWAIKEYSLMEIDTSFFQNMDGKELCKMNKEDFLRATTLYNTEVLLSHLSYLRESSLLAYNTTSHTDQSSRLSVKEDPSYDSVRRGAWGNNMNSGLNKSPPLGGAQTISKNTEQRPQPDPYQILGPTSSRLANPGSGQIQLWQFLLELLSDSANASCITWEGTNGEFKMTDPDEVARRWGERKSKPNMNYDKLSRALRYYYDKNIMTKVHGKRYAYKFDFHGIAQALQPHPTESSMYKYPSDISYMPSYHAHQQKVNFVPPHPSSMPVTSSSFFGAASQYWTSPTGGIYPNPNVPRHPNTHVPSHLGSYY
Conditions: protein: recombinant; tags: N-terminal GST; dsDNA, one strand shown. The gist of the method:
(§1)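 Binding signal is defined as a hexamer's read frequency for one factor over its frequency for the tag-only sample. To obtain reads, GST-fused human transcription factors were expressed in yeast, captured on glutathione beads, barcoded with DNA and pooled with that sample. Pools met 200 nmole of a 16-mer random double-stranded DNA library in Tris/NaCl/DTT/glycerol buffer for 30 min at room temperature before washing, 0.1% formaldehyde crosslinking, proximity ligation (BsaI/T4 ligase, 1 h, 37 °C), PCR and Illumina NextSeq500 sequencing.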

The next assay deals with T2, ELK1 (Homo sapiens, UniProt P19419 1-428).
T2 sequence: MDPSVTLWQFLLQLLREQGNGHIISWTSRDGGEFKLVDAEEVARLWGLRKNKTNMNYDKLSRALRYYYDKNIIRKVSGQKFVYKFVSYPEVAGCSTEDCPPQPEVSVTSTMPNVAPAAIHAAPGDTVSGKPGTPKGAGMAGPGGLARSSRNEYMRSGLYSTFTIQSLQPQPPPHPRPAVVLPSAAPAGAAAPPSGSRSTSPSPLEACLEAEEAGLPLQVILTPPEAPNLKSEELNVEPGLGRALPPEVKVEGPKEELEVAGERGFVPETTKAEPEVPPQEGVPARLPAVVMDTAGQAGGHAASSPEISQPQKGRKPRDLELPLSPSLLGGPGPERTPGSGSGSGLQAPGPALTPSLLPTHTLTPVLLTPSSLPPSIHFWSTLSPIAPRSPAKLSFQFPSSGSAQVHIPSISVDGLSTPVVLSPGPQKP
Conditions: protein: recombinant; tags: N-terminal GST; dsDNA, one strand shown. The gist of the method:
as §1

A further assay concerns the target T3, GABPA (Homo sapiens, UniProt Q06546 1-454).
T3 sequence: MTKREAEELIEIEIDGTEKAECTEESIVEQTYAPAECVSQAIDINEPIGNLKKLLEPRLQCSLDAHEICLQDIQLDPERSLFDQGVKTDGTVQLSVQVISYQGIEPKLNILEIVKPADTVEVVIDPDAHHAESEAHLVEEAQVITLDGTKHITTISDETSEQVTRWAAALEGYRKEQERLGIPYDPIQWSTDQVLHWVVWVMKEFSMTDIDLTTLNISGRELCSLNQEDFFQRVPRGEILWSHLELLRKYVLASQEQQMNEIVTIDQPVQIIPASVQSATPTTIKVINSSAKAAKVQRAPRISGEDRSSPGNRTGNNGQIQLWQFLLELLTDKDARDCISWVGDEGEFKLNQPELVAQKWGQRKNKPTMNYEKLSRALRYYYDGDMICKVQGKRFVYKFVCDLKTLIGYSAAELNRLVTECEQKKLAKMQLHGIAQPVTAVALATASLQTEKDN
The conditions noted are these: protein: recombinant; tags: N-terminal GST; dsDNA, one strand shown. The gist of the method:
as §1

For another assay, the target named is T4, ERG (Homo sapiens, UniProt P11308 1-479).
T4 sequence: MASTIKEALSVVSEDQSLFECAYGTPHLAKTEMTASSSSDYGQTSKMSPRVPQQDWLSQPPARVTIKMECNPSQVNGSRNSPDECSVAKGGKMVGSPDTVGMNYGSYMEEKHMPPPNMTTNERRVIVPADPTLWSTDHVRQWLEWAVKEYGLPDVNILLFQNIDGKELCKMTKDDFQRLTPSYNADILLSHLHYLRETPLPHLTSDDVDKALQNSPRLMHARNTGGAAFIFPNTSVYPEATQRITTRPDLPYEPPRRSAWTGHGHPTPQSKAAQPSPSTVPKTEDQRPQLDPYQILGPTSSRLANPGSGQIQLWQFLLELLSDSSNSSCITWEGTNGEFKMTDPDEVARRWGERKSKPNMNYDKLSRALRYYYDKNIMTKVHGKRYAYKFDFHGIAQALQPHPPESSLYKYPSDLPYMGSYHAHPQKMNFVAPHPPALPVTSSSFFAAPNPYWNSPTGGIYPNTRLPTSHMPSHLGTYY
Conditions: protein: recombinant; tags: N-terminal GST; dsDNA, one strand shown. An outline of the steps:
as §1

The target of another assay is ELF1 (Homo sapiens, UniProt P32519 1-619). The conditions noted are these: protein: recombinant; tags: N-terminal GST; dsDNA, one strand shown. An outline of the steps: as §1
Chain of ELF1 (P32519 whole entry): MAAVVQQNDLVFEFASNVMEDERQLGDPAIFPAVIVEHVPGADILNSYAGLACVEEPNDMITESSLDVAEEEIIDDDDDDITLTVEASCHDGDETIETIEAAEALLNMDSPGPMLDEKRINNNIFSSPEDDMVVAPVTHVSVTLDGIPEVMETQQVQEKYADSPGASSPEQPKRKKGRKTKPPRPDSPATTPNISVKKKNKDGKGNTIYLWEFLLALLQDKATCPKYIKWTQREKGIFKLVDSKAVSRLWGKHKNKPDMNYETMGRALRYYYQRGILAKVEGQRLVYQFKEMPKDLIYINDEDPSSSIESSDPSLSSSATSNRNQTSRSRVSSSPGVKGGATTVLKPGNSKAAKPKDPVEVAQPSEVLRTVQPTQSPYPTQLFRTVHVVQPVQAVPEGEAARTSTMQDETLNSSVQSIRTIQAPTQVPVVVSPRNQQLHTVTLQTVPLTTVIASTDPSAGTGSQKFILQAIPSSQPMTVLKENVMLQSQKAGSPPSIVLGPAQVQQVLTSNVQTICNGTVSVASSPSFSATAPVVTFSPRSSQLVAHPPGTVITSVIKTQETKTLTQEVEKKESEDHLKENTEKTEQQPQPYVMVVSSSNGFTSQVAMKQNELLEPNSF
The target of a further assay is T5, EHF (Homo sapiens, UniProt Q9NZC4 1-300).
T5 sequence: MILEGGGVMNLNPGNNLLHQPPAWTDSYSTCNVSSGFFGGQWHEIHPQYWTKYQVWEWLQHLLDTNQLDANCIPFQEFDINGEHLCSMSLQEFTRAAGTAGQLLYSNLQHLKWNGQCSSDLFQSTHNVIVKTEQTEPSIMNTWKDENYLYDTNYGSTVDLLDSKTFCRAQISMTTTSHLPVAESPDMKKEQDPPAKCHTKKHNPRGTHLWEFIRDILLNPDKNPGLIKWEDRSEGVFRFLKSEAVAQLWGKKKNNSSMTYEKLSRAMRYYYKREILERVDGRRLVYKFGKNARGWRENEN
Conditions: protein: recombinant; tags: N-terminal GST; dsDNA, one strand shown. An outline of the steps:
as §1

A further assay addresses SPI1 (Homo sapiens, UniProt P17947 1-270). Conditions: protein: recombinant; tags: N-terminal GST; dsDNA, one strand shown. The gist of the method: as §1
A further assay deals with SPIB (Homo sapiens, UniProt Q01892 1-262). The conditions noted are these: protein: recombinant; tags: N-terminal GST; dsDNA, one strand shown. An outline of the steps:
as §1

For another assay, the target named is T6, ELK3 (Homo sapiens, UniProt P41970 1-407).
T6 sequence: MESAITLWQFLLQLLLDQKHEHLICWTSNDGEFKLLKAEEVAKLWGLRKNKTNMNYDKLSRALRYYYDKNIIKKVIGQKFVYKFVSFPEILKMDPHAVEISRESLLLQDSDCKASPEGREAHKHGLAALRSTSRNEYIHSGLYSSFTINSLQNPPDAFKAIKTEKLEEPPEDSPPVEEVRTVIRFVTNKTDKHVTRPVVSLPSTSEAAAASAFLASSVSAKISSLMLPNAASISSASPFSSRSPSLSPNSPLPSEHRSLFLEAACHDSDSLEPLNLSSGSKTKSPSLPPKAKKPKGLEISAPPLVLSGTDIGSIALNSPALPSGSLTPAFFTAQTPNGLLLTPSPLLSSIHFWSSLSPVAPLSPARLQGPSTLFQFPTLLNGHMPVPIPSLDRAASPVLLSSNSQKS
Conditions: protein: recombinant; tags: N-terminal GST; dsDNA, one strand shown. An outline of the steps: as §1

The target in a further assay is T7, FEV (Homo sapiens, UniProt Q99581 1-238).
T7 sequence: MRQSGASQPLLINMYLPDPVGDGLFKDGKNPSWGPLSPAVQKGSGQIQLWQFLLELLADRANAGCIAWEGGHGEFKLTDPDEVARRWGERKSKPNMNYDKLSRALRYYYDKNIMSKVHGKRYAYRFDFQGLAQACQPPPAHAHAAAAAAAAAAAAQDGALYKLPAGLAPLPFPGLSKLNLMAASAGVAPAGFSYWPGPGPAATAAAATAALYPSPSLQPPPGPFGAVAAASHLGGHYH
The conditions noted are these: protein: recombinant; tags: N-terminal GST; dsDNA, one strand shown. An outline of the steps:
as §1

Another assay concerns the target ETV5 (Homo sapiens, UniProt P41161 1-510). Conditions: protein: recombinant; tags: N-terminal GST; dsDNA, one strand shown. The gist of the method: as §1
The target of a further assay is HSF1 (Homo sapiens, UniProt Q00613 1-529). The conditions noted are these: protein: recombinant; tags: N-terminal GST; chain copies: 3; dsDNA, one strand shown. The gist of the method:
as §1

The target of a further assay is ELF4 (Homo sapiens, UniProt Q99607 1-663). Conditions: protein: recombinant; tags: N-terminal GST; dsDNA, one strand shown. The gist of the method: as §1
Chain of ELF4 (Q99607 whole entry): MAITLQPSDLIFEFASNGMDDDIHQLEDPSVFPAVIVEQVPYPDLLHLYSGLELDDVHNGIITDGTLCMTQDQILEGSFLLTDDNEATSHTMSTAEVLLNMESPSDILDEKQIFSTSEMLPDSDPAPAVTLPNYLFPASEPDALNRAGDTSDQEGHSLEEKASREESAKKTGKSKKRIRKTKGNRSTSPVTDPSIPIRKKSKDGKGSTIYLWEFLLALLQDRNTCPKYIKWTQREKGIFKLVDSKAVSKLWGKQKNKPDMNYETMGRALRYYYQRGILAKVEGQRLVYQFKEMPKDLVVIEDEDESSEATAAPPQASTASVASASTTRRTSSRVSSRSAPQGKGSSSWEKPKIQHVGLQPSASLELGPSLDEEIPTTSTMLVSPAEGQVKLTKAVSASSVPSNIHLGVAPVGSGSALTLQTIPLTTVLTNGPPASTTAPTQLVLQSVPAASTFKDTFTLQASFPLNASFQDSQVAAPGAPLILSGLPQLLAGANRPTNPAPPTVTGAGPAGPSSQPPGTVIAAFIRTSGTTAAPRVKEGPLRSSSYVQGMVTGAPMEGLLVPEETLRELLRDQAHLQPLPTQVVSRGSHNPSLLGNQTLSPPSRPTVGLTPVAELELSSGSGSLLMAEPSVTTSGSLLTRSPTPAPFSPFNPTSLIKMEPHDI
The next assay has as its target T8, ELK4 (Homo sapiens, UniProt P28324-2 1-405).
T8 sequence: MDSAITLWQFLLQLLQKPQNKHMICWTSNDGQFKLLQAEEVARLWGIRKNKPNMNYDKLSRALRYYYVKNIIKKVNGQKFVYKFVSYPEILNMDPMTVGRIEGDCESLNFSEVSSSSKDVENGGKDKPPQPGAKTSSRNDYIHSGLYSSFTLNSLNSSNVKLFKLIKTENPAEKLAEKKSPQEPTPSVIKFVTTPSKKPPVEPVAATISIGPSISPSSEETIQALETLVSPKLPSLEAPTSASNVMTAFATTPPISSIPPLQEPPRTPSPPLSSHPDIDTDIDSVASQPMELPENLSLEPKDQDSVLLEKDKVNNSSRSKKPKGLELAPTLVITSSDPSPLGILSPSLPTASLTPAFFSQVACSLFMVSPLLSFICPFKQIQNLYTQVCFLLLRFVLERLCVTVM
Conditions: protein: recombinant; tags: N-terminal GST; dsDNA, one strand shown. The gist of the method:
as §1

A further assay addresses T9, ETV2 (Homo sapiens, UniProt O00321 1-342).
T9 sequence: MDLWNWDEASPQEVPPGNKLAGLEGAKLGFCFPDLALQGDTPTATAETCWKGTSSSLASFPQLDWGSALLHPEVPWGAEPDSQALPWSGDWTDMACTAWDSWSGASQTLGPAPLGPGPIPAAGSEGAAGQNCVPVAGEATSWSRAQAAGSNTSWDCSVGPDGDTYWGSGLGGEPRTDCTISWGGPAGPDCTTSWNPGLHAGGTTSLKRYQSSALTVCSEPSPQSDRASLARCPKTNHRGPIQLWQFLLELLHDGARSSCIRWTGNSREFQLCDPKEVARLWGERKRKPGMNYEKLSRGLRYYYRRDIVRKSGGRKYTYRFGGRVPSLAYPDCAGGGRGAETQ
The conditions noted are these: protein: recombinant; tags: N-terminal GST; dsDNA, one strand shown. An outline of the steps: as §1

Another assay deals with T10, ELF3 (Homo sapiens, UniProt P78545 1-371).
T10 sequence: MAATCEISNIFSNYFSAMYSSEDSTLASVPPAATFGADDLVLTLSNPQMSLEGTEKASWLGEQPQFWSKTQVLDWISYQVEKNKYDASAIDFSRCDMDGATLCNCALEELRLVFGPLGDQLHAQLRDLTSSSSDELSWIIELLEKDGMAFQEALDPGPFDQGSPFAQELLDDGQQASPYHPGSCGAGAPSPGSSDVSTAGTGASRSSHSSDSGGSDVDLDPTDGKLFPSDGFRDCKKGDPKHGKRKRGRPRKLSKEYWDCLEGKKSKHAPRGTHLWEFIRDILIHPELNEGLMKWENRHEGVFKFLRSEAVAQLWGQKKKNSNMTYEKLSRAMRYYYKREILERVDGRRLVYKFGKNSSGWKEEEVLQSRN
The conditions noted are these: protein: recombinant; tags: N-terminal GST; dsDNA, one strand shown. The gist of the method:
as §1

A further assay addresses CRX (Homo sapiens, UniProt O43186 1-299). The conditions noted are these: protein: recombinant; tags: N-terminal GST; dsDNA, one strand shown. The gist of the method:
as §1

A further assay concerns the target ETV1 (Homo sapiens, UniProt P50549 1-477). Conditions: protein: recombinant; tags: N-terminal GST; dsDNA, one strand shown. An outline of the steps:
as §1

Chain of SPIB (Q01892 whole entry): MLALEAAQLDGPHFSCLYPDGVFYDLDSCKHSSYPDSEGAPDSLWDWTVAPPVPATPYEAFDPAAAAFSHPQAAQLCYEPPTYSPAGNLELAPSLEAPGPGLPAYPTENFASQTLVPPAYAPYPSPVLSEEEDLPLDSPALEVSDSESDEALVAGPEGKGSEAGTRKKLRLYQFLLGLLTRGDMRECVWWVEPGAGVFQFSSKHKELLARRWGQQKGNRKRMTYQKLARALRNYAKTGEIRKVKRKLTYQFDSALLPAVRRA
Chain of ETV1 (P50549 whole entry): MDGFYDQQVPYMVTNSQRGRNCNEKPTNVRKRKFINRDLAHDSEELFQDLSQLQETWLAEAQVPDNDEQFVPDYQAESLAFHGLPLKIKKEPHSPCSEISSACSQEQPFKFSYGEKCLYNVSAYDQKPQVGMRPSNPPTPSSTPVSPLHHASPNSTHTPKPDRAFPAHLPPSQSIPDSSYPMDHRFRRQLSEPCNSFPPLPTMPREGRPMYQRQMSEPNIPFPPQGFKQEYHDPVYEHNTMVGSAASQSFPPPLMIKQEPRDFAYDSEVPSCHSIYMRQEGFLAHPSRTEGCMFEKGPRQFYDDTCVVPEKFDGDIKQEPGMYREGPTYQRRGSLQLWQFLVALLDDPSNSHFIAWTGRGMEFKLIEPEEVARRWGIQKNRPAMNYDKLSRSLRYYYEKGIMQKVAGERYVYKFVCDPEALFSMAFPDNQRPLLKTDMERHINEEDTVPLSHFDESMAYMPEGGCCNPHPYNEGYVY
Chain of HSF1 (Q00613 whole entry): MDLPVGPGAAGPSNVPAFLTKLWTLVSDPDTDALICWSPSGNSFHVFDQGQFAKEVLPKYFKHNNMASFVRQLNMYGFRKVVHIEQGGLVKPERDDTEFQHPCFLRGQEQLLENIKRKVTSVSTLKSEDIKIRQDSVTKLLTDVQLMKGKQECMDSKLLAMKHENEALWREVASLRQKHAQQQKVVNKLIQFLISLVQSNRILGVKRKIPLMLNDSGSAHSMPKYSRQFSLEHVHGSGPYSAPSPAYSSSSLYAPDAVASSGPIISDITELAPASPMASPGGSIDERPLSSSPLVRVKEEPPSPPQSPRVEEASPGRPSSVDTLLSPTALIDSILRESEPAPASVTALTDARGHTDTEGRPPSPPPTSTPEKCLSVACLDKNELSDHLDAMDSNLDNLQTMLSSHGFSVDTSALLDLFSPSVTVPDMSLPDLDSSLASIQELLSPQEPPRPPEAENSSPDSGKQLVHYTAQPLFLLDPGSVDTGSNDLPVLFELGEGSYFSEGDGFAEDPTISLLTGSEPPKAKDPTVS
Chain of ETV5 (P41161 whole entry): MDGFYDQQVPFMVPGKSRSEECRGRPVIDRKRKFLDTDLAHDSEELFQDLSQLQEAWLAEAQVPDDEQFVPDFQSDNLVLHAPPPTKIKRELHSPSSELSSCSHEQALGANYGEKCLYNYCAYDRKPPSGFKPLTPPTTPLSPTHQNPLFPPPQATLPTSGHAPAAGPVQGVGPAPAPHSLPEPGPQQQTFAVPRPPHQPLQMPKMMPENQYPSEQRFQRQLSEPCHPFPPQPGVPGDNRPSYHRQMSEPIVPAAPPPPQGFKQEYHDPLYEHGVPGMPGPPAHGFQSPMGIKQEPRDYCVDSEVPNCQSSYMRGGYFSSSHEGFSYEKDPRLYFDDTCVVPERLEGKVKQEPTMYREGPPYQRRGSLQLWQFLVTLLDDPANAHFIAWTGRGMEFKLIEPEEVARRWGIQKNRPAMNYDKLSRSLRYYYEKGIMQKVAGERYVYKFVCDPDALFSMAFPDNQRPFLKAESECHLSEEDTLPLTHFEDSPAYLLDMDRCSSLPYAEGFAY
Chain of CRX (O43186 whole entry): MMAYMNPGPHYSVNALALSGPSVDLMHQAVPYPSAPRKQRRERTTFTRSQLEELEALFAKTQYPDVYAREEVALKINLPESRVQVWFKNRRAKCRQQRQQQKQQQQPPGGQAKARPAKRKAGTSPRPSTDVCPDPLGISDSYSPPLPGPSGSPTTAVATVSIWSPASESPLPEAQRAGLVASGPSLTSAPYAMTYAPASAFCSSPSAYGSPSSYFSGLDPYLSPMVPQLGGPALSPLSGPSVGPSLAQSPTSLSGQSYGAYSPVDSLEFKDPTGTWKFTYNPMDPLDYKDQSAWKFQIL

As for AAGCTC, the binding signal in the assay with FLI1 was 1.22 fold enrichment (6-mer frequency, TF over GST control); in the assay with ELK1, 1.22 fold enrichment (6-mer frequency, TF over GST control); in the assay with GABPA, 1.25 fold enrichment (6-mer frequency, TF over GST control); with ERG, 1.17 fold enrichment (6-mer frequency, TF over GST control); with ELF1 it was 1.2 fold enrichment (6-mer frequency, TF over GST control); with EHF it was 1.15 fold enrichment (6-mer frequency, TF over GST control). Also, the binding signal with SPI1 was 1.12 fold enrichment (6-mer frequency, TF over GST control); in the assay with SPIB, 1.11 fold enrichment (6-mer frequency, TF over GST control); in the assay with ELK3 it was 1.09 fold enrichment (6-mer frequency, TF over GST control); in the assay with FEV, 1.14 fold enrichment (6-mer frequency, TF over GST control); with ETV5, 1.16 fold enrichment (6-mer frequency, TF over GST control); with HSF1, 1.42 fold enrichment (6-mer frequency, TF over GST control). Moreover, the binding signal was 1.21 fold enrichment (6-mer frequency, TF over GST control) with ELF4; 1.2 fold enrichment (6-mer frequency, TF over GST control) in the assay with ELK4; 1.15 fold enrichment (6-mer frequency, TF over GST control) with ETV2; 1.2 fold enrichment (6-mer frequency, TF over GST control) with ELF3; 1.68 fold enrichment (6-mer frequency, TF over GST control) in the assay with CRX; 1.22 fold enrichment (6-mer frequency, TF over GST control) in the assay with ETV1.
